# Test results reported in PubChem BioAssay (Tox21).
# The source made the active and inactive calls. Calls come from the whole dose curve; as a rule, active = well fitted curve in the direction sought with a large enough effect in the repeat runs; inconclusive = weak or mixed curves; inactive = flat fitted curve, though single readings scatter.
# Test: qHTS assay to test for compound auto fluorescence at 460 nm (blue) in HepG2 cell free culture (AID 720685)
# Details: Cell-free culture medium, blue autofluorescence 405/460 nm; series mostly up to 91.3 µM
# Description: U.S. Tox21 Program National Center for Advancing Translational Sciences [NCATS] NIH Chemical Genomics Center [NCGC] U.S. Environmental Protection Agency [EPA] National Institutes of Environmental Health Sciences [NIEHS] National Toxicology Program [NTP] U.S. Food and Drug Administration [FDA] Tox21 Assay Overview: Compound auto fluorescence often interferes with screening of the compound library against various biological targets and signaling pathways. Some of these compounds may have fluorophoric properties. Such properties may interfere with the assay outputs resulting in false positives and/or negatives. To decrease such complications and ensure the compound activities are relevant in terms of biological response, the Tox21 10K compound library was screened for auto fluorescence. From the fluorophores used as reporter signals in our screening assays, the auto fluorescence equivalencies of compounds against three fluorophores have been evaluated: Triamterene, Fluorescein and Rose Bengal sodium for blue, green and red fluorescence, respectively. The fluorescence intensities were measured using Excitation/Emission wavelengths at 405/460nm, 485/535nm and 540/590nm for blue, green and red labels, respectively. This assay includes the blue fluorescence data.
# Tox21 Assay Protocol Summary: 5 uL of culture medium (MEM containing 10% FBS) per well was dispensed into black wall/clear bottom 1536-well plates using a Multidrop Combi Dispenser (ThermoFisher Scientific, Waltham, MA). After 23 nL compound or DMSO vehicle was transferred into assay plate by a pintool work station (Kalypsys, San Diego, CA), fluorescence intensities in the assay plates were measured by an Envision (PerkinElmer, Shelton, CT) plate reader using three labels for measuring blue, green and red fluorescence at […] 460, 535 and 590nm respectively.
row,Structure (SMILES),outcome
1,C=CCOCC1CO1 (stereo not given),inactive
2,O=C1c2ccccc2C(=O)N1SC(Cl)(Cl)Cl,inactive
3,C1CS1,inactive
4,CC(C)c1ccc(NC(=O)N(C)C)cc1,inactive
5,N#CC(C#N)=Cc1ccc(O)c(O)c1,inactive
6,C=CCOC(=O)C(C)(C)OC(=O)c1cc(-n2c(=O)cc(C(F)(F)F)n(C)c2=O)ccc1Cl,inactive
7,CCOP(=S)(OCC)Oc1ccc(S(C)=O)cc1 (stereo not given),inactive
8,O=C(O)COc1cc(Cl)c(Cl)cc1Cl,inactive
9,Nc1ccc2c(c1)Cc1ccccc1-2,inactive
10,O=C(O)c1cc(Cl)ccc1Cl,inactive
11,CC(C)(C)NCC(O)c1cc(Cl)c(N)c(C(F)(F)F)c1 (stereo not given),inactive
12,CN[C@@H](C)[C@H](O)c1ccccc1,inactive
13,O=C(O)CCCOc1ccc(Cl)cc1Cl,inactive
14,CN1CC[C@]23c4c5ccc(O)c4O[C@H]2[C@@H](O)CC[C@H]3[C@H]1C5,inactive
15,CC(C)(C)CC(C)(C)c1ccc(O)cc1,inactive
16,c1ccc2c(c1)-c1cccc3cccc-2c13,inactive
17,COC1=CC(=O)O[C@@H](/C=C/c2ccc3c(c2)OCO3)C1,inactive
18,CC(C)OC(=O)Cc1ccccc1,inactive
19,CCC(C)(C)O,inactive
20,O=[N+]([O-])O[C@H]1CO[C@H]2[C@@H]1OC[C@H]2O[N+](=O)[O-],inactive

row,Structure (SMILES),outcome
1,CCC(C)(C)c1ccc(O)c(C(C)(C)CC)c1,inactive
2,CC[N+]1(C)CCCC(OC(=O)C(O)(c2ccccc2)c2ccccc2)C1 (stereo not given),inactive
3,Nc1cccc2ccccc12,inactive
4,CN(C1CCCCC1)C1CCCCC1,inactive
5,OCC1CO1 (stereo not given),inactive
6,O=C(O)C(O)C(O)C(=O)O (stereo not given),inactive
7,N#CC(C#N)=C(C#N)C#N,inactive
8,O=C1NC(=O)C(=O)C(=O)N1,inactive
9,ClCc1ccccc1Cl,inactive
10,COP(=O)(OC)OC(Br)C(Cl)(Cl)Br (stereo not given),inactive
11,NC(=O)CF,inactive
12,CCC(C)Cl (stereo not given),inactive
13,Cc1nc(N(C)C)nc(OC(=O)N(C)C)c1C,inactive
14,C[C@H]1O[C@H](OC2[C@@H](O)[C@@H](O)C(O)[C@H](O)[C@H]2O)[C@@H](N)C[C@@H]1N=C(N)C(=O)O (stereo not given in full),inactive
15,CCNC(=O)NC(=O)/C(C#N)=N/OC,inactive
16,O=C(CCl)CCl,inactive
17,O=[N+]([O-])c1cc(Cl)c(Cl)cc1Cl,inactive
18,NCCc1cc(O)c(O)cc1O,inactive
19,C=CC(C)(CCC=C(C)C)OC(=O)c1ccccc1N (stereo not given),inactive
20,CC(C)(C)OOC(C)(C)CCC(C)(C)OOC(C)(C)C,inactive
